Screening results deposited in PubChem by National Center for Advancing Translational Sciences (NCATS).
USP1 inh: Inhibitors of USP1/UAF1: Primary Screen; Ubiquitin carboxyl-terminal hydrolase 1 (Homo sapiens), O94782; Potency, µM (titrated, usually from 57.1 µM), inactives show at the highest dose activity change, negative = inhibition, usual class: inhibitors; 0.23% of 390,000 active; recombinant USP1/UAF1, Ub-Rhodamine cleavage fluorescence; further: on the % scale 0 is the no-effect control and ±100 the full control effect; nearly all actives have a fitted effect of over 60% in size
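1 nM enzyme complex + cpd, 15 min RT; start with Ub-Rho 150nM final; kinetic fluorescence ex 480/em 540, 6 reads q60 s. Buffer 50mM HEPES pH 7.8, 0.5mM EDTA, 0.1 mg/ml BSA, 1mM TCEP, 0.01% Tween-20.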
VDR inhibitor: Inhibitors of the vitamin D receptor (VDR): qHTS; Vitamin D3 receptor (Homo sapiens), P11473; VDR-SRC2-3 peptide fluorescence polarization, 2 h; Potency, µM, for inactives: max response, negative = inhibition, hits mostly inhibitors; 0.93% of 400,000 active; AID 504847, 2011; further: on the % scale 0 is the no-effect control and ±100 the full control effect
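Fluorescence polarization assay measuring small-molecule disruption of VDR binding to the coregulator peptide SRC2-3. Compounds were pin-transferred (23 nl) into the reagent mix and incubated 2 h at room temperature before reading.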
TSG101-PTAP inh: qHTS Assay for Iinhibitors of HIV-1 Budding by Blocking the Interaction of PTAP/TSG101; Fluorescence polarization, FITC-PTAP peptide / Tsg101 binding; Potency, µM (top dose mostly 115 µM), inactives show at the top dose activity change, negative = inhibition, usual class: inhibitors; 340,000 tested, under 10 active; active means well fitted inhibition curve with a large enough effect in the main read-out, with a control signal flat, not every such curve was filed as active; inconclusive means small, poorly fitted or top-dose-only effect, or effect the other way, or a change in a side signal; inactive means no such curve, though single readings can be large or run the other way; further: % of control where 0% means no effect
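Fluorescence polarization binding of Tsg101 binding domain (10 uM final) to FITC-labeled PTAP peptide (50 nM final) in HEPES pH 7.5 buffer with NaCl, Tween 20, EDTA, TCEP. Compounds added before peptide; binding 20 min at RT.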
KAT2A inh: qHTS Assay for Inhibitors of GCN5L2 | Potency, µM (highest dose often 58.9 µM), for inactives: at the highest dose activity change, negative = inhibition, actives largely listed as inhibitors | 0.21% of 390,000 active | GCN5L2 HAT assay, ThioGlo1 CoA-SH fluorescence | AID 504327, 2011; further: on the % scale 0 is the no-effect control and ±100 the full control effect
Target sequence (Q92830 whole entry, looked up): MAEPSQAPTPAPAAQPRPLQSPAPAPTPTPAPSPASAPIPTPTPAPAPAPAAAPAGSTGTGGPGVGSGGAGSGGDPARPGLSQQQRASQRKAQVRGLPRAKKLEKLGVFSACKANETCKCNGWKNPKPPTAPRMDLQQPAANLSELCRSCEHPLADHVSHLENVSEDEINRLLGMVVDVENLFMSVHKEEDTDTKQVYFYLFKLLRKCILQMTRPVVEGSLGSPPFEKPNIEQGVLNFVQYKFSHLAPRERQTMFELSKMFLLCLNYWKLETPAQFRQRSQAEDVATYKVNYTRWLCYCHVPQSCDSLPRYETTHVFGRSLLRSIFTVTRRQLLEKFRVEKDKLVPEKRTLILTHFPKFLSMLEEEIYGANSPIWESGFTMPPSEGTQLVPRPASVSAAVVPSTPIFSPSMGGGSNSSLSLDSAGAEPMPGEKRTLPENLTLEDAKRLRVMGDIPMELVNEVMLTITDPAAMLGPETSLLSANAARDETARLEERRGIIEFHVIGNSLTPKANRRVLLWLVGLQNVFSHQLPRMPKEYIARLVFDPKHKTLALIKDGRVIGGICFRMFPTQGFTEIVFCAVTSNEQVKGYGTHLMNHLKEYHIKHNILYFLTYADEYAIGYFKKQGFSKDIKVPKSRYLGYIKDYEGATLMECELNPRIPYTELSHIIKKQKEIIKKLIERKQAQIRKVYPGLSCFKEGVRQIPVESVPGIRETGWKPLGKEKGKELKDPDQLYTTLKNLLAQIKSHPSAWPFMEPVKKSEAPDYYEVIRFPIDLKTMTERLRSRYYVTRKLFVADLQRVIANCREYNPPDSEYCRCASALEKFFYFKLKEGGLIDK
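Compounds, pin-transferred from DMSO stocks, meet 20nM GCN5L2 for 15 min before the reaction begins with H3(1-25) peptide (75uM) and acetyl-CoA (70uM). Thiol-reactive ThioGlo1 reports CoA release over 20 min at room temperature.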
PLK1 PBD inh: qHTS for Inhibitors of PLK1-PDB (polo-like kinase 1 - polo-box domain): Primary Screen. Plk1 PBD binding of FITC phosphopeptide, fluorescence polarization. Serine/threonine-protein kinase PLK1 (Homo sapiens), P53350. Potency, µM, without a hit: max response, negative = inhibition, hits mostly inhibitors. 2.8% of 360,000 active. AID 720504, 2013; further: series mostly up to about 57 µM; on the % scale 0 is the no-effect control and ±100 the full control effect; nearly all actives have a fitted effect of over 65% in size
The depositor's hits bear a star; ? = inconclusive; nt = no result shown; [ ] = another dose, or the depositor's remark. Shown are actives, neighbours in structure and some others; about 3% of the full set was active somewhere. Unless noted, the call rests on the fitted dose curve; in most records, active means well fitted curve in the direction sought with a large enough effect; inconclusive means small, poorly fitted or top-dose-only effect, or another doubt; inactive means no such curve, though single readings can be large; an effect the other way counts as inactive or inconclusive. Potency means the concentration at half of the fitted maximal effect.

SMILES | USP1 inh | VDR inhibitor | TSG101-PTAP inh | KAT2A inh | PLK1 PBD inh
COC(=O)c1c(NC(=O)Cn2cnc([N+](=O)[O-])n2)sc2c1CCC(C)C2 (stereo unspecified) | -12% | ? | 2% | -17% | 19µM*
COc1cc(/C=C(\C#N)c2nc3ccccc3s2)cc([N+](=O)[O-])c1O | -22% | -17% | -12% | ? | 21µM*
Cc1ccc(S(=O)(=O)N2CC=C(C(=O)NC3CC3)CC2)cc1 | -15% | -15% | 0% | -28% | 21µM*
CCCCCCc1c(O)c2ccccc2[nH]c1=O | 3% | -7% | -13% | 5% | -14%
CC(C)(C)c1ccc(S(=O)(=O)c2cnc(SCC(=O)Nc3ccc(F)c(Cl)c3)[nH]c2=O)cc1 | ? | ? | nt | 28µM* | nt
O=C(CSc1nnc(C2CC2)n1CC1CCCO1)Nc1ccc(Cl)cc1 (stereo unspecified) | -3% | 20% | 0% | 0% | -7%
COc1cccc2oc(-c3ccco3)cc(=O)c12 | -27% | ? | -3% | -3% | 21µM*
O=C(CC[C@H]1O[C@@H](n2ccc(=O)[nH]c2=O)[C@H](O)[C@@H]1O)N[C@H](Cc1ccccc1)C(=O)NCCCc1ccccc1 | nt | nt | nt | nt | -4%
Cn1cnc([N+](=O)[O-])c1S(=O)(=O)Oc1ccc(Cl)cc1 | ? | 25µM* | -3% | nt | ?
NC(=O)c1sc2nc3c(c(-c4ccco4)c2c1N)CCC3 | -4% | -7% | -4% | -7% | ?
O=C(O)c1cccc(S(=O)(=O)N2CCC(Cc3ccccc3)CC2)c1 | -20% | -7% | -1% | 1% | -15%
CCOc1cccc(/C=N/NS(=O)(=O)c2ccc(C)c([N+](=O)[O-])c2)c1O | -13% | 15% | 1% | -5% | 30µM*
O=C(CSc1nc2c(oc3ccccc32)c(=O)[nH]1)Nc1cccc(Cl)c1 | -2% | -8% | nt | -11% | nt
C=C(C)[C@@H]1CCC2(C(=O)O)CC[C@]3(C)[C@H](CC[C@@H]4[C@@]5(C)CCC(=O)C(C)(C)[C@@H]5CC[C@]43C)[C@@H]12 (stereo partly specified) | -17% | -17% | 0% | -4% | 13µM*
Cc1ccc(-n2c3c(cc(-c4nc(-c5ccc(Cl)cc5)cs4)c2=O)C(=O)CC(C)(C)C3)cc1C | -11% | -8% | nt | 3% | nt
Cc1ccc(/C=N\NC(=O)CCc2n[nH]c(=O)[nH]c2=O)o1 | -21% | ? | -4% | 3% | 17µM*
Cc1ccc(-n2nc(CO)c(C(=O)NC(C)CCCc3ccccc3)n2)cc1C (stereo unspecified) | -13% | -6% | nt | -5% | nt
CNC(=O)CCn1nc(-c2ccc(C)cc2)c2ccccc2c1=O | -14% | -21% | -4% | 1% | 3%
Cc1cc(NC(=O)CCS(=O)(=O)c2ccc3c(c2)NC(=O)C(C)S3)ccc1Br (stereo unspecified) | -1% | 4% | -8% | -5% | -7%
N#Cc1c(-c2ccccc2)cc(-c2cccs2)nc1SCC(=O)O | -18% | ? | -2% | -2% | 27µM*
CC(C)(C)c1ccc(C(=O)N2CCCC(c3nc4c(nnn4Cc4cccc(F)c4)c(=O)[nH]3)C2)cc1 (stereo unspecified) | -12% | -1% | nt | -10% | nt
COC(=O)c1ccc(NC(=O)COC(=O)CSc2nc(C)cc(C)n2)cc1 | -19% | 0% | -4% | 0.71µM* | -8%
O=C(Cc1ccc2c(c1)CCCC2)Nc1ccccc1Br | -6% | -22% | 0% | 6% | 24µM*
O=C(Nc1ccc(F)cc1)C(c1cc2ccccc2o1)N1CCN(c2cccc(C(F)(F)F)n2)CC1 (stereo unspecified) | nt | nt | nt | nt | -1%
Cc1ccnc(NS(=O)(=O)c2ccc(NC(=O)C3COc4ccccc4O3)cc2)n1 (stereo unspecified) | -20% | ? | -2% | -7% | 7.5µM*
SMILES | USP1 inh | VDR inhibitor | TSG101-PTAP inh | KAT2A inh | PLK1 PBD inh
CC(=O)N(C1CC(C)C(C#N)(C#N)C1(C#N)C#N)N(C)C (stereo unspecified) | -1% | 35µM* | -7% | 4% | 2.4µM*
Cc1csc(NC(=O)CSc2[nH]c(=O)ncc2C)n1 | -18% | -8% | -1% | 3% | -10%
Cc1cc(C)nc(NN2C(=O)/C(=C/c3ccccc3)SC2=S)n1 | -15% | 101% | -10% | 4% | -27%
COc1ccccc1NC(=O)NCCC1=CCCCC1 | -18% | ? | -3% | -18% | 24µM*
COc1ccc2nc3ccccc3[n+]([O-])c2c1 | ? | -7% | ? | nt | 12µM*
COc1cccc(CNC(=O)CC(c2ccc(F)cc2)N2Cc3ccccc3C2=O)c1 (stereo unspecified) | 12% | 6% | nt | 1% | nt
C=CCSc1nc2c(c(=O)[nH]c(=O)n2C)n1CC | -5% | -16% | 1% | -12% | 24µM*
CCOC(=O)c1sc(=S)n(-c2cc(F)ccc2F)c1N | -15% | -3% | -9% | -13% | ?
Cc1cc(OCC(=O)NCC2(N3CCOCC3)CCCCC2)ccc1Cl | -3% | 11% | nt | -10% | nt
CCOC(=O)C1CCCN(C2=NC(=O)/C(=C/c3ccc(OC)cc3OC)S2)C1 (stereo unspecified) | -25% | ? | -4% | -1% | 19µM*
COc1ccc(NC(=O)CCCS(=O)(=O)c2nc(-c3ccc(OC)c(OC)c3)cc(C(F)(F)F)n2)cc1OC | ? | 79µM* | nt | -9% | nt
Nc1ccc2cc3ccccc3cc2c1 | -18% | -21% | -1% | nt | ?
C=C(CCC12O[C@H](C(=O)O)[C@@](O)(C(=O)O)[C@](C(=O)O)(O1)[C@H](OC(=O)/C=C/[C@@H](C)C[C@@H](C)CC)[C@H]2O)[C@@H](OC(C)=O)[C@H](C)Cc1ccccc1 | nt | ? | nt | 5µM* | nt
COc1cc(/C=C/C(=O)c2ccc(C)cc2)ccc1OCC#N | -21% | 50µM* | -7% | -13% | -1%
O=C(Nc1ccc(C(=O)O)cc1)/C(=C\c1ccc2c(c1)OCO2)NC(=O)c1ccc(Br)o1 | -6% | -18% | 1% | -8% | 27µM*
NC(=O)c1ccc(-n2nnnc2Oc2ccccc2)cc1 | -9% | -21% | 1% | -12% | 24µM*
COCC(=O)N1CCC2(CC1)CCN(c1ncccn1)CC2 | nt | 0% | nt | -11% | nt
COc1cccc(-n2c(C)cc(/C=C3/C(=N)N4C(=NC3=O)SN=C4S(C)(=O)=O)c2C)c1 | ? | -19% | 1% | ? | 19µM*
CCCOC1CCCN(C(=O)c2ccc(OC3CCN(C(=O)CCOC)CC3)cc2)C1 (stereo unspecified) | -10% | -12% | nt | -1% | -2%
Cc1ccc(C(=O)CC2(O)C(=O)N(Cc3ccccc3)c3ccccc32)o1 (stereo unspecified) | 7% | 1% | -5% | -2% | -3%
Cc1ccc(NC(=S)N2CCN(C(=O)c3ccccc3)CC2)c(C)c1 | -21% | -4% | -11% | -2% | 27µM*
CCOC(=O)N(CC)OC(=O)Nc1ccc(Cl)cc1 | -12% | -24% | -3% | -8% | 8.4µM*
CNC(=S)N1CCN(c2ccc([N+](=O)[O-])cc2)CC1 | -2% | -8% | -9% | -3% | -17%
COc1ccc(C2(C(=O)c3ccccc3)C(=O)c3ccccc3C2=O)cc1 | -21% | ? | -3% | -5% | 12µM*
